Screening results from PubChem.
HEK293 tox: HEK 293 cell cytotoxicity; HEK 293 viability, ATP luminescence (CellTiter-Glo), 48-72 h; Potency, µM (titrated, usually from 115 µM), actives largely listed as inhibitors; hit rate 6.6% among 94,000; also: nearly all actives have a fitted effect of over 60% in size
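qHTS cytotoxicity; HEK 293, 250 cells/well; compound pinned; 48 or 72 hr, 37 degree Celsius, 5% CO2, 95% humidity; CellTiter-Glo, 10 min RT; luminescence (ATP).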
hNpr1 antagonist: antagonists of human natriuretic peptide receptor Npr1 | P16066 | HEK293 hNpr1 GloSensor cGMP, ANP-stimulated luminescence | Potency, µM (top dose mostly 46.3 µM), hits mostly inhibitors | hit rate 1.6% among 76,000 | AID 1347048; calls by dose curve; also: nearly all actives have a fitted effect of over 60% in size
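HEK293 cells stably expressing human Npr1 and cGMP GloSensor pGS-40F, loaded 2 h with 2% GloSensor reagent, given compound 30 min at room temperature. Luminescence read before and 20 min after 0.1 nM hNppA.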
Luciferase inh: blocks purified firefly luciferase enzyme activity | P08659 | purified P. pyralis luciferase, luminescence, biochemical | Potency, µM (series often up to 115 µM), most hits filed as inhibitors | hit rate 2.5% among 76,000 | AID 1347043; also: nearly all actives have a fitted effect of over 65% in size
Target sequence (P08659 whole entry, looked up): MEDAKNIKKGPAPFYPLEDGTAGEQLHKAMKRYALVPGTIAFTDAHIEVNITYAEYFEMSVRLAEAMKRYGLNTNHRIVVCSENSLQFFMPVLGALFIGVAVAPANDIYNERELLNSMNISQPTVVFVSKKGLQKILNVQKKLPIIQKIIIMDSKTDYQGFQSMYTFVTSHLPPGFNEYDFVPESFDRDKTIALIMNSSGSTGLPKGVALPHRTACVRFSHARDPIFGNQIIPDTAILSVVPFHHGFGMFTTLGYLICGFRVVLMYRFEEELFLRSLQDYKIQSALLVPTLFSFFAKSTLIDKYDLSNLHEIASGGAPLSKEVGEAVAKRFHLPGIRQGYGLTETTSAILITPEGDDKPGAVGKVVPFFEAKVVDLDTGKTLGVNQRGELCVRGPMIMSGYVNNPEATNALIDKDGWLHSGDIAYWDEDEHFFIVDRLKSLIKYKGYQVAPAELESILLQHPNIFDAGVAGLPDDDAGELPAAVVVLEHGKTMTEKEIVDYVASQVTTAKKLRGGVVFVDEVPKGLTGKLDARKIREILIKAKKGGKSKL
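FLuc 10nM, D-luciferin 10uM, ATP 10uM, Mg acetate 10mM, Tris acetate pH 7.5, Tween/BSA; cpd qHTS; enzyme added last; CCD luminescence.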
NIH3T3 tox: NIH 3T3 cell cytotoxicity | NIH 3T3 viability, CellTiter-Glo ATP luminescence, 48-72 h | Potency, µM (doses to about 96.7 µM), actives largely listed as inhibitors | hit rate 4.3% among 94,000 | AID 1345082; also: nearly all actives have a fitted effect of over 55% in size
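Cytotoxicity is measured as loss of cellular ATP: NIH 3T3 cells (400/well) are exposed to compound for 48 or 72 hr at 37 °C, then CellTiter-Glo luminescence is imaged after 10 min at room temperature.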
GPT2 inh: inhibitors of human GPT2 alanine aminotransferase. AID 1671188. hit rate 0.25% among 100,000. Potency, µM (series often up to 57.7 µM), most hits filed as inhibitors. Recombinant GPT2, coupled pyruvate oxidase/HRP Amplex Red fluorescence; also: nearly all actives have a fitted effect of over 60% in size
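Inhibition is scored from Amplex Red fluorescence generated when pyruvate oxidase and HRP act on pyruvate released by GPT2. Reactions contain 10ng/uL enzyme, 250uM a-KG and 2mM L-alanine and run 30 min at room temperature.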
Large screens that a line does not name were inactive. Only some compounds are listed: those with a hit (about 10% of all), similar ones and a draw of the others. Unless noted, calls follow the shape of the dose curve; as a rule, active = well fitted curve in the direction sought with a large enough effect; inconclusive = small, poorly fitted or top-dose-only effect, or another doubt; inactive = no such curve, though single readings can be large; an effect the other way counts as inactive or inconclusive.

c1ccc2cc(-c3noc([C@@H]4Cc5nc[nH]c5CN4CC4CCCCC4)n3)ccc2c1	HEK293 tox 71µM, Luciferase inh inconclusive, NIH3T3 tox 50µM
CCOCC(=O)Nc1nn(-c2ccc(F)cc2)c2cccc(N3CCOC3=O)c12	HEK293 tox inconclusive, Luciferase inh 35µM
Cc1cc(CNC(=O)c2cc(-c3ccc(N4CCOCC4)cc3)cc3c2OCCN3C)no1	HEK293 tox inconclusive, Luciferase inh inconclusive, NIH3T3 tox inconclusive
O=C(NCC1CCCCC1)c1nc2sccn2c1-c1ccccc1	HEK293 tox inconclusive, NIH3T3 tox 28µM (no result: hNpr1 antagonist, Luciferase inh)
CC1CCCN(C(=O)C2CCN(C(=O)c3ccc(-c4cncnc4)cc3)CC2)C1 (centres undefined)	none (no result: hNpr1 antagonist, Luciferase inh)
Cc1noc(C)c1C(=O)N1CCCC(c2[nH]ncc2-c2ccc(F)cc2)C1 (centres undefined)	NIH3T3 tox inconclusive
O=C(NC1CCCN(c2cc(-c3ccc(F)cc3)[nH]n2)C1)c1ccc2cc[nH]c2c1 (centres undefined)	HEK293 tox 35µM, Luciferase inh 28µM, NIH3T3 tox 35µM
CCc1ccc(NC(=O)c2ccc3c(c2)N(C)C2CCCCN2C3=O)cc1 (centres undefined)	HEK293 tox inconclusive, Luciferase inh 14µM, NIH3T3 tox inconclusive
OC(c1cccc(C(F)(F)F)c1)c1nc(Nc2ccc(N3CCOCC3)cc2)n[nH]1 (centres undefined)	HEK293 tox inconclusive, hNpr1 antagonist inconclusive, Luciferase inh 35µM, GPT2 inh inconclusive
CC(C)c1ccc([S+](=O)([O-])c2nnn3c2nc(NC2CC2)c2ccccc23)cc1	none (no result: hNpr1 antagonist, Luciferase inh)
COc1ccc(-c2cc(C(=O)N3CCN(c4ncccn4)CC3)c3cnn(C)c3n2)cc1	HEK293 tox 40µM, NIH3T3 tox inconclusive (no result: hNpr1 antagonist, Luciferase inh, GPT2 inh)
CN(CC1CCOC1)C(=O)NCCc1ccccc1 (centres undefined)	none
O=C1COc2ccc(-c3ccccc3F)nc2CN1Cc1ccccc1	HEK293 tox inconclusive, NIH3T3 tox inconclusive
COCc1nc(C2CC(NC(=O)C(=O)c3ccco3)C2)cc(=O)[nH]1 (centres undefined)	none
O=C1Cc2c(-c3cccc4ccccc34)n[nH]c2CN1CCc1ccncc1	HEK293 tox 79µM, NIH3T3 tox inconclusive
OC1(CN2CCCCC2)CCN(Cc2ccc(F)c(Cl)c2)C1 (centres undefined)	HEK293 tox inconclusive, NIH3T3 tox inconclusive
CCOc1cc(C(=O)N2CCC(Cc3nc(-c4ccc(F)cc4)no3)CC2)cc(OCC)c1OCC	HEK293 tox 35µM, hNpr1 antagonist inconclusive, NIH3T3 tox 32µM
Cc1ccc(Cn2c(=O)c(-c3noc(C)n3)c3n(c2=O)CCCCC3)cc1	none
Cc1ccc2nc(CO[C@H]3CN(CC4CC4)C[C@H]3F)[nH]c2c1	none
COC(=O)CNC(=O)NCC(=O)N1CCCCCNC(=O)CC1c1ccccc1 (centres undefined)	none
Cc1ncccc1OCC1CN(Cc2cccc(C(F)(F)F)c2)C(=O)c2c(ccnc2-c2ccc(OCC(=O)O)cc2)O1 (centres undefined)	NIH3T3 tox inconclusive
CCCN(C)c1nccnc1OC1CCN(C(=O)c2ccn[nH]2)C1 (centres undefined)	HEK293 tox inconclusive, Luciferase inh 22µM, GPT2 inh inconclusive
CCCn1cnc2c1CN(C(=O)c1ccc(F)cc1)[C@H](C(=O)OC)C2	none
COc1ccc(OCC2CN(Cc3cccs3)[S+](=O)([O-])c3cnccc3O2)cc1 (centres undefined)	HEK293 tox inconclusive (no result: hNpr1 antagonist, Luciferase inh)
CCC1=C(C(=O)OC)C(c2cccc(OC)c2OC)N2C(CC(=O)NCC3CC3)=CSC2=N1 (centres undefined)	none
O=C(Cc1ccccc1)N1CCC(Oc2cnc3c(ccn3-c3cncnc3)c2)CC1	HEK293 tox 56.2µM, NIH3T3 tox inconclusive
COc1cccc(-c2ncc3c(n2)OCCN(Cc2ccc(F)cc2F)C3=O)c1F	HEK293 tox inconclusive, Luciferase inh 16µM
CCN(CC)CC(=O)N1CCC(C(=O)Nc2ccc(-c3nc4ccccc4o3)cc2)CC1	HEK293 tox 22µM, NIH3T3 tox 22µM
Cc1ccc(-c2nnc([C@H]3CCN(C(=O)CCC(=O)O)C3)o2)cc1	none
COc1cccc(CN2C(=O)OC3(CCN(Cc4ccc5c(c4)CCO5)CC3)C2(C)c2cccnc2)c1 (centres undefined)	HEK293 tox inconclusive, NIH3T3 tox inconclusive
Cc1ccc(-c2c(C(=O)NCc3ccccn3)nc3sccn23)cc1	HEK293 tox 79µM, NIH3T3 tox inconclusive (no result: hNpr1 antagonist, Luciferase inh)
CN(Cc1ccccn1)C1CCOc2ccccc21 (centres undefined)	HEK293 tox inconclusive
COCCNC(=O)C[C@@H]1C[C@H]2O[C@H](CNC3CCOCC3)[C@@H](O)[C@H]2O1	none
O=C(COc1ccccc1)N[C@H]1CO[C@H]2[C@@H]1OC[C@@H]2Nc1nccc(-c2ccco2)n1	HEK293 tox inconclusive, NIH3T3 tox 89µM
Cc1nn(-c2ccccc2[N+](=O)[O-])c(C)c1[C@@H]1C=C[C@@H](NCc2ccc(C(C)C)cc2)C1	HEK293 tox 20µM, hNpr1 antagonist inconclusive, NIH3T3 tox inconclusive
C#CCN(C)C(=O)C[C@@H]1c2nc(NC(=O)CCCCC)sc2C[C@@H]2[C@](C)(CO)[C@H](O)CC[C@]21C	none
COc1ccc(CN2Cc3cc(NC(=O)c4cc(OC)cc(OC)c4)ccc3OC(C)C2=O)cc1 (centres undefined)	HEK293 tox 20µM, NIH3T3 tox inconclusive
Clc1ccccc1CNC1(Cc2cc(-c3ccccc3)on2)COC1	HEK293 tox 112µM, NIH3T3 tox inconclusive
COc1cccc(CN2C(=O)OC3(CCN(C(C)=O)CC3)C2(C)c2cccnc2)c1 (centres undefined)	NIH3T3 tox 89µM
Cc1cc(C(=O)N2CCOCC2)c2c(C3CCNCC3)noc2n1	none (no result: hNpr1 antagonist, Luciferase inh)
O=C1c2cccn2CC(CNS(=O)(=O)c2ccc(F)cc2)N1Cc1ccccc1 (centres undefined)	HEK293 tox inconclusive
